Active and inactive are the calls of the source. How the source made its calls: active means hit-call score of the fitted dose curve at least 0.9, where 1 is the maximum; inactive means score below 0.9.

Read-out in test [1]: Tissue plasminogen activator (tPA), PLAT (gene 5327)
Kind of test: BSK_BE3C_tPA: BioMAP Diversity Plus: BE3C Assay for Tissue plasminogen activator (tPA) Biomarker Activity (AID 2283041).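 On outcome: tPA level quantified by ELISA one day after compound addition.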 The note with it: primary human bronchial epithelial cells; actives raise or lower the signal. The essentials: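 Using human lung primary bronchial epithelial cells, tPA was measured by ELISA 24 h after dosing; data fitted relative to DMSO.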

Read-out in test [2]: Interleukin-8 (IL8), CXCL8 (gene 3576)
Kind of test: BSK_CASM3C_IL8: BioMAP Diversity Plus: CASM3C Assay for Interleukin-8 (IL8) Biomarker Activity (AID 2283042).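 Further: IL-8 protein level quantified by ELISA.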 Particulars: primary human coronary artery smooth muscle cells; actives raise or lower the signal.

Read-out in test [3]: Macrophage colony-stimulating factor (MCSF), CSF1 (gene 1435)
Kind of test: BSK_CASM3C_MCSF: BioMAP Diversity Plus: CASM3C Assay for Macrophage colony-stimulating factor (MCSF) Biomarker Activity (AID 2283044).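 Further: M-CSF protein amount quantified by ELISA after 24 h exposure.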 The note with it: primary human coronary artery smooth muscle cells; actives raise or lower the signal.

Read-out in test [4]: Low-density lipoprotein receptor (LDLR), LDLR (gene 3949)
Nature of the test: BSK_CASM3C_LDLR: BioMAP Diversity Plus: CASM3C Assay for Low-density lipoprotein receptor (LDLR) Biomarker Activity (AID 2283045).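 Further: LDLR protein level on the cell surface quantified by ELISA.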 The note with it: primary human coronary artery smooth muscle cells; actives raise or lower the signal.

Read-out in test [5]: Monocyte Chemoattractant Protein-1 (MCP1), CCL2 (gene 6347)
Kind of test: BSK_CASM3C_MCP1: BioMAP Diversity Plus: CASM3C Assay for Monocyte Chemoattractant Protein-1 (MCP1) Biomarker Activity (AID 2283046).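 Further: MCP-1 level quantified by ELISA 24 h after dosing.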 The note with it: primary human coronary artery smooth muscle cells; actives raise or lower the signal.

The nature of test [6]: BSK_CASM3C_Proliferation: Cell Proliferation Assessment in the BioMAP Diversity Plus: CASM3C Assay (AID 2283047).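 Further: sulforhodamine B total protein stain as relative cell number at 560 nm; sub-confluent cells exposed 48 h before staining; fitted both ways against DMSO so gain or loss of cell number.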 The note with it: primary human coronary artery smooth muscle cells.
Read-out in test [7]: Monokine induced gamma interferon (MIG), CXCL9 (gene 4283)
Kind of test: BSK_CASM3C_MIG: BioMAP Diversity Plus: CASM3C Assay for Monokine induced gamma interferon (MIG) Biomarker Activity (AID 2283048).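 Further: MIG protein level measured by ELISA.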 The note with it: primary human coronary artery smooth muscle cells; actives raise or lower the signal.

Read-out in test [8]: serum amyloid A (SAA), SAA1 (gene 6288)
Nature of the test: BSK_CASM3C_SAA: BioMAP Diversity Plus: CASM3C Assay for serum amyloid A (SAA) Biomarker Activity (AID 2283049).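 Further: SAA protein level quantified by ELISA.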 The note with it: primary human coronary artery smooth muscle cells; actives raise or lower the signal.

Test [9] can be described thus: BSK_CASM3C_SRB: Viability Assessment in the BioMAP Diversity Plus: CASM3C Assay (AID 2283050).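 Further: total protein by SRB staining as cytotoxicity measure in parallel cultures; cells exposed to compound for 24 h.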 Particulars: primary human coronary artery smooth muscle cells.
Read-out in test [10]: Thrombomodulin, THBD (gene 7056)
Kind of test: BSK_CASM3C_Thrombomodulin: BioMAP Diversity Plus: CASM3C Assay for Thrombomodulin Biomarker Activity (AID 2283051).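 Further: thrombomodulin protein level measured by ELISA 24 h after dosing.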 Particulars: primary human coronary artery smooth muscle cells; actives raise or lower the signal.

Read-out in test [11]: Tissue Factor, F3 (gene 2152)
Nature of the test: BSK_CASM3C_TissueFactor: BioMAP Diversity Plus: CASM3C Assay for Tissue Factor Biomarker Activity (AID 2283052).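 Further: cell surface tissue factor protein level read by ELISA.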 The note with it: primary human coronary artery smooth muscle cells; actives raise or lower the signal.

Read-out in test [12]: Interferon-gamma inducible Protein 10 (IP10), CXCL10 (gene 3627)
Nature of the test: BSK_hDFCGF_IP10: BioMAP Diversity Plus: hDFCGF Assay for Interferon-gamma inducible Protein 10 (IP10) Biomarker Activity (AID 2283053). Particulars: primary human foreskin fibroblasts; actives raise or lower the signal. A digest of the protocol: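 Chemical-treated human skin fibroblasts (primary) were sampled at 24 h for IP-10 by ELISA. Both increases and decreases relative to DMSO were scored.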

Read-out in test [13]: Urokinase-type plasminogen activator receptor (uPAR), PLAUR (gene 5329)
Nature of the test: BSK_CASM3C_uPAR: BioMAP Diversity Plus: CASM3C Assay for Urokinase-type plasminogen activator receptor (uPAR) Biomarker Activity (AID 2283054).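 Further: cell-surface uPAR protein level quantified by ELISA.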 The note with it: primary human coronary artery smooth muscle cells; actives raise or lower the signal.

Read-out in test [14]: Vascular cell adhesion molecule 1 (VCAM1), VCAM1 (gene 7412)
Kind of test: BSK_CASM3C_VCAM1: BioMAP Diversity Plus: CASM3C Assay for Vascular cell adhesion molecule 1 (VCAM1) Biomarker Activity (AID 2283055).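 Further: VCAM-1 protein level quantified by ELISA on the cells.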 Particulars: primary human coronary artery smooth muscle cells; actives raise or lower the signal.

Read-out in test [15]: Collagen III, COL3A1 (gene 1281)
Kind of test: BSK_hDFCGF_CollagenIII: BioMAP Diversity Plus: hDFCGF Assay for Collagen III Biomarker Activity (AID 2283056). Particulars: primary human foreskin fibroblasts; actives raise or lower the signal. The essentials:
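ELISA read-out of collagen III from human skin fibroblast cultures sampled 24 h post-dosing. Values were derived by bidirectional fitting relative to the DMSO vehicle control.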

Read-out in test [16]: Epidermal growth factor receptor (EGFR), EGFR (gene 1956)
Kind of test: BSK_hDFCGF_EGFR: BioMAP Diversity Plus: hDFCGF Assay for Epidermal growth factor receptor (EGFR) Biomarker Activity (AID 2283057). Particulars: primary human foreskin fibroblasts; actives raise or lower the signal. The essentials:
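Cell-based multiplexed assay in primary human foreskin fibroblasts. EGFR is read by ELISA 24 h after treatment and compared with DMSO controls.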

Read-out in test [17]: Interleukin-8 (IL8), CXCL8 (gene 3576)
Kind of test: BSK_hDFCGF_IL8: BioMAP Diversity Plus: hDFCGF Assay for Interleukin-8 (IL8) Biomarker Activity (AID 2283058). Particulars: primary human foreskin fibroblasts; actives raise or lower the signal. The essentials: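 Cells used are human skin primary fibroblasts. Chemical is added, cultures run 24 h, then IL-8 is quantified by ELISA, and gain or loss versus DMSO control is fitted in both directions.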

The nature of test [18]: BSK_hDFCGF_Proliferation: Cell Proliferation Assessment in the BioMAP Diversity Plus: hDFCGF Assay (AID 2283059).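 Further: curves fitted for both rise and fall of signal versus DMSO baseline.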 Particulars: primary human foreskin fibroblasts. The essentials: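 Steps: dose primary human dermal fibroblasts (foreskin); […] fix in 10% TCA; stain with 0.1% SRB; read 560 nm; fit gain or loss of signal against DMSO.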
Read-out in test [19]: Human Leukocyte Antigen - DR isotype (HLADR), HLA-DRA (gene 3122)
Nature of the test: BSK_CASM3C_HLADR: BioMAP Diversity Plus: CASM3C Assay for Human Leukocyte Antigen - DR isotype (HLADR) Biomarker Activity (AID 2283043).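 Further: cell-surface HLA-DR protein level quantified by ELISA.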 The note with it: primary human coronary artery smooth muscle cells; actives raise or lower the signal.

Read-out in test [20]: Macrophage colony-stimulating factor (MCSF), CSF1 (gene 1435)
Nature of the test: BSK_hDFCGF_MCSF: BioMAP Diversity Plus: hDFCGF Assay for Macrophage colony-stimulating factor (MCSF) Biomarker Activity (AID 2283060). The note with it: primary human foreskin fibroblasts; actives raise or lower the signal. The essentials: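 Primary human foreskin fibroblasts dosed with chemical; 24 h later, M-CSF quantified by ELISA; curves fitted in both directions vs DMSO negative control.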

The AC50 is the midpoint of the concentration-response curve, whichever way the signal moves. Take `CC(=O)C1(C)CC2=C(CCCC2(C)C)CC1C` (stereo not given): the AC50 in [1] was 12.7 µM (active); in test [3] it was 10.3 µM (active); in test [5], 20 µM (active); in test [6] it was 13.2 µM (active); in test [7], 27.6 µM (active); in [8], 11.9 µM (active). In addition, the AC50 in test [9] is 12.4 µM (active); in test [11] it was 11.6 µM (active); in test [12], 13.8 µM (active); in test [13] it was 12.3 µM (active); in test [14], 11.4 µM (active); in test [15], 10.5 µM (active). In addition, the results for the AC50 in test [16], in test [17] and in [18] were 6.8 µM (active), 31.7 µM (active) and 10.6 µM (active), respectively. Also, the outcome in test [2], in test [4] and in [10] was inactive.

Turning to `CN(C)C(=O)Nc1ccc(Oc2ccc(Cl)cc2)cc1`, the AC50 in test [1] is 4.19 µM (active). In addition, the outcome in test [2], in [19], in [3], in test [4], in [5] and in [6] was inactive. Also, the outcome in test [7], in [8], in test [9], in [10], in test [11] and in [12] was inactive. Besides, the outcome in [13], in test [14], in test [15], in [16], in [17] and in test [18] was inactive. For the same molecule, the result in [20] was inactive.

As to `Cc1cc(CCC(=O)OCCOCCOCCOC(=O)CCc2cc(C)c(O)c(C(C)(C)C)c2)cc(C(C)(C)C)c1O`, the outcome in test [1], in test [2], in test [19], in [3], in test [4] and in test [5] was inactive. In addition, the outcome in test [6], in test [7], in test [8], in [9], in test [10] and in test [11] was inactive. Also, the outcome in test [12], in test [13], in test [14], in [16], in test [17] and in test [20] was inactive. The AC50 was 23.1 µM (active) in test [15] and 22.8 µM (active) in test [18].

Consider `CCN(CC)C(=O)N(CC)CC`, for which the outcome in test [1], in test [2], in test [19], in test [3], in test [4] and in test [5] was inactive. For the same molecule, the outcome in test [6], in [7], in test [8], in test [9], in [10] and in [11] was inactive. Besides, the result in test [12], in test [13], in [14], in test [15], in test [16] and in test [17] was inactive. In test [18], the result was inactive.

In the case of `CN(C)C(=S)SC(=S)N(C)C`, the outcome in test [1], in test [2], in test [3], in [4], in test [5] and in [8] was inactive. Also, the outcome in [9], in test [11] and in test [13] was inactive. In addition, the concentration at half-maximal activity (AC50) in test [19] was 19.9 µM (active); in test [6], 19.9 µM (active); in [7], 19.9 µM (active); in test [10], 4.02 µM (active); in test [12], 35.1 µM (active); in test [14], 19.9 µM (active). Moreover, the AC50 in test [15] was 15.2 µM (active); in [16] it was 19.9 µM (active); in [17], 39.1 µM (active); in [18] it was 30.2 µM (active).

Turning to `CCCCOC(=O)CCCCCCCC(=O)OCCCC`, the result in [1], in test [2], in test [19], in test [3], in [4] and in [5] was inactive. In addition, the outcome in test [6], in test [7], in [8], in [9], in test [10] and in test [11] was inactive. In addition, the outcome in [12], in [13], in test [14], in test [15], in test [16] and in test [17] was inactive. Further, the result in test [18] was inactive.
